Compounds with a hit are over-represented: about 1.6% of the library has one in this group of screens.
KCNQ2 block: KCNQ2 (rat) channel inhibition; AID 2156; CHO-K1 KCNQ2, FluxOR thallium flux, 20 min; hits give low values; O88943; B-score at 10 µM; 310,000 tested, 1.1% active;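 active means fluorescence ratio B-score at most minus 3 library SDs, with starting brightness B-score within 2 library SDs, cut at about -5.5 in these data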
KCNQ2 pot: KCNQ2 (rat) channel potentiation | 310,000 tested, 0.54% active | CHO-K1 KCNQ2, FluxOR thallium flux fluorescence; hits give high values | B-score at 10 µM | AID 2239;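 active means fluorescence ratio B-score at least 3 SD of library B-scores, with initial fluorescence B-score within 3 of them, cut at about 5.3 in these data; same plate scores as AID 2156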;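 further: B-score of peak minus minimum over baseline fluorescence ratio after K+ and Tl+ stimulus; positive B-score means potentiation of KCNQ2 with more thallium influx and brighter signal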
Kir21 confirm: confirmation of mouse Kir2.1 potassium channel inhibitors; Tl flux remaining, % of negative control (hits give low values), % at 10 µM; shares compounds with KCNQ2 pot; AID 2032; 2,300 tested, 41% active; Kir2.1-expressing cells, FluxOR thallium flux fluorescence; hits give low values;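 active means Primary-screen hit whose thallium flux fell at least 3 control SD below untreated wells in both duplicates, with normal baseline fluorescence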;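 further: 0% = blank wells without stimulus and 100% = stimulated no-compound controls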
HEK293 Tl flux: parental HEK293 activity in Kir2.1 inhibitor counter-screen; shares compounds with KCNQ2 pot; parental HEK293 cells, FluxOR thallium flux fluorescence; 0% = unstimulated blank wells; FluxOR signal as % of negative control (100 = no effect), % at 10 µM; 2,300 tested, 19% active; AID 2105;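 active means dye signal at least 3 control SD above or below untreated wells in both duplicates, raw fluorescence within 3, either direction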;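 further: percent is based on the flux ratio of peak minus minimum fluorescence over baseline F0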
CHO-K1 Tl ctr: counter-screen for KCNQ2 potentiators: effect in parental CHO-K1 cells; shares compounds with KCNQ2 pot; activity increase over 3SD of controls, % at 10 µM; FluxOR thallium flux fluorescence; zero = vehicle mean+3SD, 100% = vehicle-minus-blank window; 1,200 tested, 43% active;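 active means signal rise of at least 3 SD above the untreated control mean, in both duplicate wells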;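 further: counter screen of KCNQ2 potentiator hits so any rise reflects channel-independent effects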
KCNQ1 sel pot: human KCNQ1 counter-target activity of KCNQ2 potentiators; activation over 3SD threshold, % at 10 µM; AID 2283; shares compounds with KCNQ2 pot; CHO KCNQ1 stable, FluxOR thallium flux fluorescence; beyond 3SD, as % of vehicle-control signal; 1,200 tested, 28% active;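 active means fluorescence ratio rise of at least 3 SD of vehicle wells above their mean, in both replicate wells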;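 further: 0% = vehicle mean plus 3 SD and 100% = vehicle minus unstimulated blank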
KCNQ2 pot confirm: rat KCNQ2 channel potentiator confirmation | CHO-KCNQ2 cells, FluxOR thallium flux fluorescence | potentiation, less the hit threshold, % at 10 µM | 1,200 tested, 68% active | shares compounds with KCNQ2 pot;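 active means fluorescence ratio rising 3 SD or more over the vehicle control mean in both replicates, plus primary screen hit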;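 further: peak minus minimum thallium fluorescence divided by baseline after K/Tl stimulus; 0% = vehicle mean plus 3 SD and 100% = vehicle minus unstimulated blank difference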
Kir21 spec: selectivity of KCNQ2 potentiators: effect on mouse Kir2.1 | shares compounds with KCNQ2 pot | activity over 3SD threshold, % at 10 µM | HEK293 Kir2.1, FluxOR thallium flux fluorescence | 1,200 tested, 2% active;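 active means fluorescence ratio rise of at least 3 SD above the vehicle-control mean, seen in both replicates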;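 further: 0% = vehicle mean plus 3 SD and 100% = vehicle minus no-stimulus blank window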
KCNQ2 W236L pot: rat KCNQ2 W236L mutant potentiation by KCNQ2 potentiators | shares compounds with KCNQ2 pot | CHO KCNQ2-W236L, automated patch clamp current | current increase over 3SD of negative controls (%), hits give high values, % at 25 µM | 940 tested, 10% active;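 active means current increase at least 3 SD of the untreated controls above them in both duplicate recordings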
Target sequence (O88943 whole entry W236L, looked up): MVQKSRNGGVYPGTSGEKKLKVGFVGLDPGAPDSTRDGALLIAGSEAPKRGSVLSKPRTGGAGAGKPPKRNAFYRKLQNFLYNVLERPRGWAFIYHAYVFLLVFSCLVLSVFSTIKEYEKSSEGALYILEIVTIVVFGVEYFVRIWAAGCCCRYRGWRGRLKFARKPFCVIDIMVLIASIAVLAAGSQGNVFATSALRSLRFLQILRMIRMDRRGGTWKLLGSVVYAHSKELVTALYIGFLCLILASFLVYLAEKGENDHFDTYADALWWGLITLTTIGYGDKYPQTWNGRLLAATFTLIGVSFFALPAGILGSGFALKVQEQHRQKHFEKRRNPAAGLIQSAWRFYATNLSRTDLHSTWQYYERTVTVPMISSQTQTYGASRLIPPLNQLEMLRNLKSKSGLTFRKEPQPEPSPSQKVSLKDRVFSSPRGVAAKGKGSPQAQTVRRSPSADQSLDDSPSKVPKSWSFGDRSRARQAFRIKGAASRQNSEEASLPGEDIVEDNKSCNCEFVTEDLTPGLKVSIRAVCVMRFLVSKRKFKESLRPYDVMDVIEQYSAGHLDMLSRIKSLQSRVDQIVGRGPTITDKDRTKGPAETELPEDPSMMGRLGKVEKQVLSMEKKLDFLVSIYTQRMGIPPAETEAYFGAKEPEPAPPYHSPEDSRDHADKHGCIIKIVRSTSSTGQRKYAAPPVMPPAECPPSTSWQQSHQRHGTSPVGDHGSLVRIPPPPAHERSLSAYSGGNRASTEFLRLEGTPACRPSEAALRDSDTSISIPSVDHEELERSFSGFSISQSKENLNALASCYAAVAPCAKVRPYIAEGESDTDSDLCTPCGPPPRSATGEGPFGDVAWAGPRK
The depositor's hits bear a star; i = inactive; · = no result shown.

SMILES	KCNQ2 block	KCNQ2 pot	Kir21 confirm	HEK293 Tl flux	others
Cc1nc(-c2ccc(F)cc2)c(CC(=O)Nc2ccc(C)c(S(=O)(=O)N3CCOCC3)c2)s1	i	·	·	·
CN(CC(=O)Nc1ccccc1Sc1ccccc1)Cc1nc2ccccc2c(=O)[nH]1	i	·	·	·
COc1ccc(C[C@H]2CN3C(=NC[C@H]3Cc3ccccc3)N2CCNC(=O)c2ccc(C)c(Br)c2)cc1	i	·	28%*	i
S=c1[nH]cnc2scc(-c3ccc(Cl)cc3)c12	i	9.6*	i	142%*	CHO-K1 Tl ctr=-5;KCNQ1 sel pot=-4;KCNQ2 pot confirm=14*;Kir21 spec=-31;KCNQ2 W236L pot=i
CCCN(C(=O)c1cccc(S(=O)(=O)N2CCN(C)CC2)c1)c1c(N)n(Cc2ccccc2)c(=O)[nH]c1=O	i	1.1	·	·
COc1ccc(Nc2c3c(nc4ccccc24)CCCC3)cc1OC	i	1.4	·	·
CCOc1ccccc1NC(=O)COC(=O)CSc1ccc(Cl)cc1	i	·	·	·
Clc1cccc(-c2nc(NCCCN3CCOCC3)c3ccccc3n2)c1	i	·	·	·
CNCCC1Sc2ccccc2Oc2ccccc21 (configuration not stated)	i	0.93	42%*	i
c1ccc(-c2ccc(OCCCNC3CCCC3)cc2)cc1	i	·	42%*	i
CCC(Sc1nc(C)cc(C)n1)C(=O)Nc1cc(C)on1 (configuration not stated)	i	·	·	·
Cc1ccc(NC(=O)C2C3/C=C\CCCCC32)cc1 (configuration not stated)	i	1.7	·	·
c1ccc2c(NCCc3c[nH]c4ccccc34)c3ccccc3nc2c1	i	·	38%*	i
O=C1NC2(Nc3ccccc31)C(=O)Nc1ccccc12 (configuration not stated)	i	0.11	·	·
O=C(c1ccncc1)N1CCN(S(=O)(=O)c2cccc(Cl)c2)CC1	i	·	·	·
c1ccc(Nc2c3c(nc4ccccc24)CCC3)cc1	i	1.1	·	·
O=C(Cc1c(F)cccc1Cl)Nc1ccccc1N1CCCCC1	i	·	·	·
CCOC(=O)c1cccc(OCC(O)CNCCOc2ccccc2F)c1 (configuration not stated)	i	0.64	·	·
Cc1ccc(CSc2nc3ccccc3c(=O)n2C)cc1	i	·	·	·
COc1cc(C(=O)OCC(=O)N2CCC(Cc3ccccc3)CC2)cc(OC)c1OC	i	5.6*	i	67%*	CHO-K1 Tl ctr=-8;KCNQ1 sel pot=-14;KCNQ2 pot confirm=35*;Kir21 spec=-50;KCNQ2 W236L pot=i
CCn1c(COc2cccc(OC)c2)nnc1SCC(=O)Nc1cc(OC)ccc1OC	i	·	·	·
O=C(CN1CCCCC1)NNc1nc(-c2ccccc2)c2cc(Br)ccc2n1	i	11*	i	i	CHO-K1 Tl ctr=75*;KCNQ1 sel pot=-11;KCNQ2 pot confirm=71*;Kir21 spec=-39;KCNQ2 W236L pot=i
COc1ccc(/C(N)=N/OC(=O)Cc2cccs2)cc1OC	i	3.2	·	·
CNC(=O)c1ccccc1NC(=O)C1CC(=O)N(C(C)C)C1 (configuration not stated)	i	0.42	·	·
O=C(CC1CS(=O)(=O)CC1CC(=O)Nc1ccc2c(c1)OCCO2)Nc1ccc2c(c1)OCCO2 (configuration not stated)	i	0.02	·	·
SMILES	KCNQ2 block	KCNQ2 pot	Kir21 confirm	HEK293 Tl flux	others
COc1cccc(/C=N/n2c(SC)nnc2-c2ccccc2)c1OC	i	·	·	·
OCC1(Cc2ccc(F)cc2F)CCCN(Cc2ccc(Cl)cc2)C1 (configuration not stated)	i	·	56%*	i
CCN(CC1COc2ccccc2O1)C(=S)NC1CC2CCC1C2 (configuration not stated)	i	12*	i	64%*	CHO-K1 Tl ctr=37*;KCNQ1 sel pot=-13;KCNQ2 pot confirm=-6;Kir21 spec=-35;KCNQ2 W236L pot=i
COc1ccc(C(=O)N/C(=C\c2ccccc2)C(=O)Nc2ccc(C(=O)O)cc2)cc1	i	0.57	·	·
COc1cc(-c2cc(C(=O)Nc3nc4ccccc4s3)c3ccccc3n2)cc(OC)c1OC	i	·	·	·
CCCOC1CCCN(C(=O)c2cc(Cl)c(Cl)cc2C(=O)O)C1 (configuration not stated)	i	8.6*	i	i	CHO-K1 Tl ctr=-11;KCNQ1 sel pot=-18;KCNQ2 pot confirm=-8;Kir21 spec=-34
O=C(N/N=C/c1cc(Br)cc(Br)c1O)c1cccc(N2CCCC2=O)c1	i	0.58	·	·
CC1=C2C3OC(=O)C(C)[C@@H]3CC[C@](C)(O)C2C2C3C4C5(C12)[C@H]1OC(=O)[C@@H](C)C1CC[C@]4(C)O[C@]5(C)[C@@H]3O (some centres not stated)	i	·	·	·
Cc1ccccc1CNS(=O)(=O)c1ccccc1[N+](=O)[O-]	i	0.52	·	·
COC(CN(C)S(=O)(=O)c1cc2c3c(c1)CCN3C(=O)CC2)OC	i	·	·	·
CN(C)CCCn1c(NC(=O)C2CCCCC2)nc2ccccc21	i	0.81	·	·
C=CCNC(=O)COc1cc(C)ccc1C	i	·	·	·
O=C(C1CCN(S(=O)(=O)c2ccccc2)CC1)N1CCN(Cc2ccccc2)CC1	i	0.65	·	·
COc1ccc(NC(=S)NC(=O)c2csnn2)cc1	i	11*	i	242%*	CHO-K1 Tl ctr=21*;KCNQ1 sel pot=-10;KCNQ2 pot confirm=30*;Kir21 spec=-19;KCNQ2 W236L pot=i
OCC1(CCOc2ccccc2)CCN(Cc2ccncc2)CC1	i	·	·	·
CC(Cc1ccc(O)c(O)c1)C(C)Cc1ccc(O)c(O)c1 (configuration not stated)	i	·	18%*	56%*
Oc1c(Br)cc(/C=N/Nc2ccc(Cl)nn2)cc1Br	i	2.6	·	·
COc1ccc(CCNC(=O)C(=O)N2CCCCC2)cc1OC	i	0.6	·	·
CCN(CCNCC(O)COCc1ccc(Cl)cc1)c1cccc(C)c1 (configuration not stated)	i	·	36%*	i
CCn1c(N2CCN(S(=O)(=O)c3ccccc3C(F)(F)F)CC2)nc2ccccc21	i	·	·	·
CCOC(=O)c1nnn(CC(=O)N2N=C(c3ccccc3)CC2c2ccccc2)c1C(=O)OCC (configuration not stated)	i	0.62	·	·
CCCCNC(=O)Oc1ccc(C(=O)N2c3ccccc3NC(=O)C2C)cc1 (configuration not stated)	i	·	·	·
CN1CCc2c(sc(/N=C/c3cc(C(C)(C)C)ccc3O)c2C#N)C1	i	11*	i	i	CHO-K1 Tl ctr=-8;KCNQ1 sel pot=-17;KCNQ2 pot confirm=-15;Kir21 spec=-34
O=C(NCc1ccc(Cl)cc1)c1ccccc1CCc1ccccc1	i	4.1	·	·
Cc1c(Nc2ccc(C=O)cc2)c(=O)n(-c2ccccc2)n1C	i	0.87	·	·
COc1cc(/C=C(\C#N)C(=O)N2CCOCC2)cc(Br)c1O	i	·	·	·
CC1CN(CC(=O)Nc2nc(-c3ccc(Cl)cc3)cs2)CC(C)O1 (configuration not stated)	i	·	·	·

High-throughput results (PubChem)
